Out of some 10,000 compounds screened, about 320 (3.2%) were called active. Cut-off read from the data, not from the text of the source: active = CPE inhibition mostly above about 9.1% (no sharp cut-off); inactive = mostly below about 7.2%. The full list was thinned out, with actives kept by preference.

This assay is described as follows: Dengue virus cytopathic effect inhibitors, cell-based, CPE readout, HTS (AID 540333). Particulars: Dengue virus CPE inhibition in host cells, at 20 µM; active compounds read high.
Turning to `Nc1c(C(=O)c2ccc(Cl)cc2)sc2nc3c(cc12)CCC3`, the CPE inhibition was 7.59% (inactive).
In the case of `COc1cc(OC)cc(-c2c(C#Cc3ccsc3)c3cc(-c4cccc5[nH]ccc45)ccc3n2C)c1`, the CPE inhibition was 6.79% (inactive).
The value for `Cc1ccc(CN2C(=O)C(CC(C)C)Nc3ncnc(N4CCN(c5ccccn5)CC4)c32)cc1` (stereo unspecified) was 2.52% (inactive); that for `O=C1c2ccccc2C(=O)c2c1cccc2N1CCCC1` was 0.885% (inactive); that for `NNC(=O)CNC(c1ccccc1)c1cc(Br)ccc1NC(=O)c1cccc(Cl)c1` (stereo unspecified) was 0.305% (inactive).
Take `CCOc1ccccc1NC(=S)N(Cc1cc2ccc(C)cc2[nH]c1=O)CC1CCCN1CC` (stereo unspecified): the CPE inhibition result was “inactive”.
Next, `Cc1ccc(/C=N/NS(=O)(=O)c2ccc([N+](=O)[O-])cc2)o1`: “inactive”; `Cc1ccc(C)n1-c1ccc(NC(=O)c2ccccc2)cc1`: “inactive”; `COc1ccc(C2CC(c3ccccc3)=NN2C(=O)CSc2ncccn2)cc1` (stereo unspecified): 0.205% (inactive).
The value for `CCOc1ccc(N2C(=O)/C(=C/c3ccco3)N(C)C2=S)cc1` was 3.13% (inactive); that for `Cc1nn(Cc2ccc(C(=O)N3N=C(C(F)F)CC3(O)C(F)F)o2)c(C)c1[N+](=O)[O-]` (stereo unspecified) was 0.095% (inactive); that for `Cc1ccnc(NC(=S)NC(=O)c2cncc(Br)c2)c1` was 0.165% (inactive).
Next, `COC(=O)c1ccc(C(=O)NC(=S)Nc2nc3c(s2)CCCC3)cc1`: 0.85% (inactive); `Cc1ccc(-n2c(SCC(=O)Nc3ncc(Cl)cc3Cl)nc3ccccc32)cc1`: 14.9% (active); `Cc1ccc(-c2[nH]nc3c2C(C)C(C#N)=C(N)O3)cc1` (stereo unspecified): “inactive”.
Take `O=C(COc1cccc2c1CCN(Cc1ccccc1)C2=O)NCc1ccco1`: the CPE inhibition result is “inactive”.
The value for `Cc1ccc2[nH]c(=O)cc(C(=O)OCC(=O)c3ccccc3)c2c1` was “inactive”.
Next, `C=CCc1ccc(OCCOc2cccc3cccnc23)c(OC)c1`: 1.16% (inactive); `CC1CC(=O)N(c2ccc(NCc3ccc(Cl)cc3)c([N+](=O)[O-])c2)C1=O` (stereo unspecified): 0.275% (inactive).
Next, `COc1cccc(C(Nc2ccccn2)c2c(NC(=O)c3ccco3)sc(C)c2C)c1` (stereo unspecified): 31% (active); `COC(=O)C1=NN[C@H](C(=O)OC(C)(C)C)[C@H]1c1ccccc1`: “inactive”.

The values are drawn from PubChem BioAssay AID540333 (Southern Research Specialized Biocontainment Screening …, 2011).
